Test results reported in the supplement of paper PMC10849652.
Targets with a hit are over-represented here; the source holds about 7,900 in all. About 0.6% of all pairs of compound and target were hits.

What was measured:
Assay in all cases: log2 fold change, soluble protein after heating vs DMSO (PISA); higher = thermal stabilisation; K562 cells, 10 uM, 30 min; active = over 0.2 and 3.5 SD of the protein, either way, in both replicates (recomputed)
[1] = molecular target: ZW10 (UniProt O43264)
Chain of ZW10 (O43264 whole entry, looked up): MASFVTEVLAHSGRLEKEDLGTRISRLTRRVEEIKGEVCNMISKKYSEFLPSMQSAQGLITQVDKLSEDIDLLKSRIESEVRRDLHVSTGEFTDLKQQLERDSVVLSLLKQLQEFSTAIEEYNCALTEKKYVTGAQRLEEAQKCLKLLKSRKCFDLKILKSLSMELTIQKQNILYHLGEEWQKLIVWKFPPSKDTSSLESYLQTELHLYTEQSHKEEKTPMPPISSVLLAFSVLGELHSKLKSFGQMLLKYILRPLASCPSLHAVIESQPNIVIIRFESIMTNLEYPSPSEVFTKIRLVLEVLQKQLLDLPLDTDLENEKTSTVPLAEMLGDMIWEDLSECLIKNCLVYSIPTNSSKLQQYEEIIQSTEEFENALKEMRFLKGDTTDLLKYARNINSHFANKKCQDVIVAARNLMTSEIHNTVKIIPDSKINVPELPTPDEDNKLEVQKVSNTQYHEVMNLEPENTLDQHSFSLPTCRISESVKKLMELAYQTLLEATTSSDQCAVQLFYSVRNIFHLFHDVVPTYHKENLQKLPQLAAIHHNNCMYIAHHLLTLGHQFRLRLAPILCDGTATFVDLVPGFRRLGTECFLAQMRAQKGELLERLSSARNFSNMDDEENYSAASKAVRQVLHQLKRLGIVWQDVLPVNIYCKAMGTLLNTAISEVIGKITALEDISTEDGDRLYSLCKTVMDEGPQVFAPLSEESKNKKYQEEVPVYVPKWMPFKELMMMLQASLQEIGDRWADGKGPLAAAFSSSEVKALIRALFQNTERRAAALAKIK
Summary of the method: (§1)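 K562 cells at 2×10^6 cells/mL were given 10 μM compound for 30 min. Aliquots then went through 3 min of heating across 48°C-58°C, were pooled, and were extracted in PBS with 0.5% NP-40 at 4°C, and the supernatant after 21,000xg for 90 min was quantified by TMTpro 16plex LC-MS/MS with channel sums equalised. Thermal stability relative to control samples, from duplicates, is given as log2 fold change.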

[2] = molecular target: ZWILCH (UniProt Q9H900)
Chain of ZWILCH (Q9H900 whole entry, looked up): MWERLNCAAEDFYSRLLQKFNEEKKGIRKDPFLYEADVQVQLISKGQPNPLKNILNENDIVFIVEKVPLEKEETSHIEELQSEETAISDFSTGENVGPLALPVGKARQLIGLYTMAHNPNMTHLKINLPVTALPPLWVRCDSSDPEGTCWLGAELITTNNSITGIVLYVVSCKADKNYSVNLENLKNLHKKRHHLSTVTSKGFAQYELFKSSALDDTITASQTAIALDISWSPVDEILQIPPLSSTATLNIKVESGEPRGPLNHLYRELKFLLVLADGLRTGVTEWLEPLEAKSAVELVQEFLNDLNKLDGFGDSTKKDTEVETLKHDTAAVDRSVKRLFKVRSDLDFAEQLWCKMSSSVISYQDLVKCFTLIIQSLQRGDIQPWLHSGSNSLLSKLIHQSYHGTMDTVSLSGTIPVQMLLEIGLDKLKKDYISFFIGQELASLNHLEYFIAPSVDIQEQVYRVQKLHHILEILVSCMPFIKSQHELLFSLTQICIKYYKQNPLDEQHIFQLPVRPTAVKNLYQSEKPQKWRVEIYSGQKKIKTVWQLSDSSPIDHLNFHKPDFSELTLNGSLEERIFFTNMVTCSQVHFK
Summary of the method: as §1

[3] = molecular target: ZYG11B (UniProt Q9C0D3)
Chain of ZYG11B (Q9C0D3 whole entry, looked up): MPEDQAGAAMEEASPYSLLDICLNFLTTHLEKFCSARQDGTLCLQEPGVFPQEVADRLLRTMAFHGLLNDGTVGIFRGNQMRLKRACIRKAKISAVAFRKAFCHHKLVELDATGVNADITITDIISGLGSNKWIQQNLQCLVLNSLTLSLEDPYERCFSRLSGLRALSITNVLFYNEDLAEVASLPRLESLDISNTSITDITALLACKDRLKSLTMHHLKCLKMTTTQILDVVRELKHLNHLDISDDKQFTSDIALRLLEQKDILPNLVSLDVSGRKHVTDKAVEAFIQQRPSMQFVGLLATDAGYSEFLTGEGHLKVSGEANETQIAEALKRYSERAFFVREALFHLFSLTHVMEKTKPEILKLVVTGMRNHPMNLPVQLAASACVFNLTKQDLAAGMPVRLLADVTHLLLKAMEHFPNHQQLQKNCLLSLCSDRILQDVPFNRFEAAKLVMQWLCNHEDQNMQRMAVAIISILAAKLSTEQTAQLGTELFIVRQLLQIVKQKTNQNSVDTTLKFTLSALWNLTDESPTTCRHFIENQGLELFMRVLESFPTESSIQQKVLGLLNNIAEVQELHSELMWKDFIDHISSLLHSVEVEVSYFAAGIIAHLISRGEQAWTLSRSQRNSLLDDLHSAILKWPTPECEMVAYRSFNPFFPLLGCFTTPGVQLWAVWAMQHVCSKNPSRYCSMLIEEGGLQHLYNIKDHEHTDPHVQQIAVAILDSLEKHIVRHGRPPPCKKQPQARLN
Summary of the method: as §1

Measured: log2 fold change

O=C(Nc1cccc(Nc2ncc(Br)c(NCCc3cnc[nH]3)n2)c1)N1CCCC1
inactive: [1] -0.018 | [2] 0.029 | [3] -0.026

C[C@@H](Oc1cc(-c2cnn(C3CCNCC3)c2)cnc1N)c1c(Cl)ccc(F)c1Cl [crizotinib]
inactive: [1] -0.137 | [2] -0.068 | [3] -0.031

CCCS(=O)(=O)Nc1ccc(F)c(C(=O)c2c[nH]c3ncc(-c4ccc(Cl)cc4)cc23)c1F [vemurafenib]
inactive: [1] 0.025 | [2] 0.04 | [3] 0.048

CON(C)C(=O)N1N=C(c2cc(F)ccc2F)S[C@@]1(CCCN)c1ccccc1 [filanesib]
inactive: [1] 0.052 | [2] 0.016 | [3] 0.014

CCCCN(Cc1ccc(C(=O)NO)cc1)C(=O)Nc1ccccc1 [Nexturastat A]
inactive: [1] 0.093 | [2] -0.008 | [3] -0.011

CO[C@H]1C[C@@H]2CC[C@@H](C)[C@@](O)(O2)C(=O)C(=O)N2CCCC[C@H]2C(=O)O[C@H]([C@H](C)C[C@@H]2CC[C@H](n3cnnn3)[C@H](OC)C2)CC(=O)[C@H](C)/C=C(\C)[C@@H](O)[C@@H](OC)C(=O)[C@H](C)C[C@H](C)/C=C/C=C/C=C/1C [zotarolimus]
inactive: [1] 0.023 | [2] 0.046 | [3] 0.024

C#Cc1cccc(Nc2ncnc3cc(OCCOC)c(OCCOC)cc23)c1 [erlotinib]
inactive: [1] 0.016 | [2] 0.009 | [3] -0.015

CC1=C(C(=O)Nc2cc3cn[nH]c3cc2F)C(c2ccc(C(F)(F)F)cc2)CC(=O)N1 (stereo not drawn)
inactive: [1] -0.033 | [2] -0.051 | [3] -0.06

Cc1ccc2c(=O)c3ccccc3n(CCCN)c2c1C
inactive: [1] 0.013 | [2] 0.013 | [3] 0.009

CC(C)C[C@@H](C=O)NC(=O)[C@H](CC(C)C)NC(=O)[C@H](CC(C)C)NC(=O)OCc1ccccc1
inactive: [1] 0.007 | [2] 0.079 | [3] 0.042

CS(=O)(=O)CCNCc1ccc(-c2ccc3ncnc(Nc4ccc(OCc5cccc(F)c5)c(Cl)c4)c3c2)o1 [lapatinib]
inactive: [1] -0.01 | [2] 0.018 | [3] -0.05
